Assay outcomes deposited in PubChem by National Center for Advancing Translational Sciences (NCATS).
This is a sample that favours compounds with a hit; in the whole collection about 17% have one here.
HepG2 viability: qHTS for Inhibitors of TGF-b: Cytotox Counterscreen; HepG2 CAGA-GFP viability, ATP luminescence, 18 h; Potency, µM (highest dose often 46.1 µM), for the others: at the highest dose activity change, negative = cytotoxicity, actives largely listed as cytotoxic; 410,000 compounds, 0.76% hits; AID 588856, 2011
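HepG2 CAGA-GFP cells (1000/well, DMEM with 1% FBS) received compound, then TGF-beta at 500 pg/mL final, and were incubated 18 hours at 37 degrees C. Viability was read by CellTiter-Glo luminescence. Media-only wells were set as complete cell-killing and DMSO as no toxicity.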
TGFb inhibitor: qHTS for Inhibitors of TGF-b; Potency, µM (highest dose often 46.1 µM), for the others: top-dose activity, negative = inhibition, actives largely listed as inhibitors; 410,000 compounds, 1.2% hits; HepG2 CAGA-GFP TGF-b/SMAD3 reporter, GFP fluorescence, 18 h; TGF-beta stimulated, 500 pg/mL final; further: on the % scale 0 is the no-effect control and ±100 the full control effect; nearly all actives have a fitted effect of over 65% in size
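GFP signal (ex488/em500-530) from TGF-beta-stimulated HEPG2 CAGA-GFP cells, 500 pg/mL final, 18 h at 37 degrees C in DMEM plus 1% FBS, normalized to unstimulated and DMSO-stimulated controls.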
HT1080NT lethal: qHTS for induction of synthetic lethality in tumor cells producing 2HG: qHTS for the HT-1080-NT fibrosarcoma cell line; Potency, µM (top dose mostly 46.1 µM), for the others: top-dose activity, negative = less viability, actives largely listed as cytotoxic; HT-1080-NT fibrosarcoma viability, CellTiter-Glo ATP luminescence, 48 h; 360,000 compounds, 1.6% hits; AID 686970, 2013;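 further: NT is the 2HG producing partner of a matched IDH1 knockdown line; 0% = DMSO-treated cells and -100% = media-only wells without cells; nearly all actives have a fitted effect of over 55% in size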
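Read-out is CellTiter-Glo luminescence after 10 minutes at room temperature, following 48 hours' compound treatment of HT-1080-NT cells (750 cells/well, RPMI, 5% FBS, 37 degrees C).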
HT1080 IDH1KD tx: qHTS for induction of synthetic lethality in tumor cells producing 2HG: qHTS for the HT-1080-IDH1KD cell line; AID 686971, 2013; Potency, µM (doses to about 46.1 µM), without a hit: top-dose activity, negative = toxicity, hits mostly cytotoxic; 360,000 compounds, 2% hits; HT-1080 IDH1 knockdown viability, ATP luminescence, 48 h;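 further: 0% = DMSO wells and -100% = cell-free medium wells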
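% activity derives from luminescence (CellTiter-Glo), normalised to DMSO and no-cell wells. HT-1080-IDH1KD cells, 750/well, had 48 h compound exposure at 37 °C.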
DT40 TDP1 CPT: qHTS for Inhibitors of human tyrosyl-DNA phosphodiesterase 1 (TDP1): qHTS in cells in presence of CPT; chicken DT40 Tdp1-/-;hTDP1 cells + 20 nM CPT, ATP luminescence, 48 h; Potency, µM (titrated, usually from 46.2 µM), for the others: at the top dose activity change, negative = growth inhibition, most hits filed as inhibitors; 420,000 compounds, 12% hits; further: on the % scale 0 is the no-effect control and ±100 the full control effect; nearly all actives have a fitted effect of over 55% in size
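Chicken DT40 Tdp1-/- cells complemented with human TDP1, 400 cells/well, exposed to compounds plus 20 nM camptothecin for at least 48 h at 37 C; viability read as ATP content by CellTiter-Glo luminescence.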
DT40 TDP1 no CPT: qHTS for Inhibitors of human tyrosyl-DNA phosphodiesterase 1 (TDP1): qHTS in cells in absence of CPT. 420,000 compounds, 15% hits. DT40 Tdp1-/- hTDP1 cells, no CPT, ATP luminescence, 48 h. AID 686978, 2013. Potency, µM (doses to about 46.2 µM), for inactives: top-dose activity change, negative = growth inhibition, hits mostly inhibitors; further: on the % scale 0 is the no-effect control and ±100 the full control effect; nearly all actives have a fitted effect of over 55% in size
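Seeded 400 DT40-hTDP1 cells/well (vehicle DMSO, no 20 nM CPT); pinned compounds; ≥48 hr at 37 °C; CellTiter-Glo luminescence as viability measure.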
* = called active by the depositor. The call rests on the fitted dose curve; in most records, active means well fitted curve in the direction sought with a large enough effect; inconclusive means small, poorly fitted or top-dose-only effect, or another doubt; inactive means no such curve, though single readings can be large; an effect the other way counts as inactive or inconclusive. Potency means the concentration at half of the fitted maximal effect.

Results for CC(NCc1cccc(S(=O)(=O)N(C)C)c1)c1ccc(F)cc1 (stereo not drawn) ?
HepG2 viability: -7%; TGFb inhibitor: 0%; HT1080NT lethal: 14%; HT1080 IDH1KD tx: 11%; DT40 TDP1 CPT: -6%; DT40 TDP1 no CPT: 3%

How did COc1ccc(C(=O)Oc2cccnc2)cc1OC do in these assays?
HepG2 viability: -1%; TGFb inhibitor: 15%; HT1080NT lethal: 11%; HT1080 IDH1KD tx: 10%; DT40 TDP1 CPT: 0%; DT40 TDP1 no CPT: inconclusive

How did O=C(CCn1cnc2onc(-c3ccc(F)cc3)c2c1=O)Nc1ccc(F)c(Cl)c1 do in these assays?
HepG2 viability: -69%; DT40 TDP1 CPT: 13µM*; DT40 TDP1 no CPT: 15µM*

Results for CCN1CCN(c2ncnc3c2c(-c2ccccc2)cn3-c2ccc(F)cc2)CC1 ?
HepG2 viability: 0%; TGFb inhibitor: 1%; HT1080NT lethal: -3%; HT1080 IDH1KD tx: 12%; DT40 TDP1 CPT: inconclusive; DT40 TDP1 no CPT: inconclusive

How did CC1=C(C(=O)OCC2CCCCC2)C(c2ccccc2F)CC(=O)N1 (stereo not drawn) do in these assays?
HepG2 viability: -38%; TGFb inhibitor: inconclusive; DT40 TDP1 CPT: inconclusive; DT40 TDP1 no CPT: inconclusive

How did COc1ccc(Nc2cc(Nc3cc(OC)c(OC)c(OC)c3)ncn2)cc1 do in these assays?
HepG2 viability: -23%; TGFb inhibitor: -17%; HT1080NT lethal: -23%; HT1080 IDH1KD tx: -8%; DT40 TDP1 CPT: 18µM*; DT40 TDP1 no CPT: 21µM*

How did COc1ccc(C(=O)N(C(C)C)C(C)C)c(OC)c1 do in these assays?
HepG2 viability: -3%; TGFb inhibitor: -3%; HT1080NT lethal: 12%; HT1080 IDH1KD tx: 9%; DT40 TDP1 CPT: -10%; DT40 TDP1 no CPT: 1%

How did O=C(c1ccc2c(c1)OCO2)C1CCCN(Cc2ccccc2OC(F)F)C1 (stereo not drawn) do in these assays?
HepG2 viability: -22%; TGFb inhibitor: -20%; HT1080NT lethal: inconclusive; HT1080 IDH1KD tx: -12%; DT40 TDP1 CPT: 16µM*; DT40 TDP1 no CPT: inconclusive

How did Cc1ccc(C(=O)Nc2ncc(Cc3ccc(SC(F)F)cc3)s2)cc1 do in these assays?
HepG2 viability: 1%; TGFb inhibitor: inconclusive; HT1080NT lethal: 1.8µM*; HT1080 IDH1KD tx: 2.6µM*; DT40 TDP1 CPT: 1.2µM*; DT40 TDP1 no CPT: 1.3µM*

What do the screens show for `Clc1cccc(CSc2nnc(-c3c[nH]c4ccccc34)o2)c1`?
HepG2 viability: 13µM*; TGFb inhibitor: inconclusive; HT1080NT lethal: inconclusive; HT1080 IDH1KD tx: inconclusive; DT40 TDP1 CPT: inconclusive; DT40 TDP1 no CPT: inconclusive

What do the screens show for `COc1ccc(C2CC(c3cccs3)=NN2C(=O)CCCC(=O)O)cc1OC` (stereo not drawn)?
HepG2 viability: 24%; TGFb inhibitor: 1%; HT1080NT lethal: -1%; HT1080 IDH1KD tx: -3%; DT40 TDP1 CPT: 3%; DT40 TDP1 no CPT: 3%
